# Calls of active or inactive are those of the source. Unless noted, the rule behind the calls is not given here.
# Experiment: Pseudomonas biofilm growth suppression – PAO1 strain, BacTiter-Glo luminescence, LB-PBS, primary screen (AID 1144)
# Details: P. aeruginosa PAO1 biofilm, 12 h, higher = more signal
row,SMILES,z-score
1,C=C(COC)/C(=C/C[C@H](OC(C)=O)c1ccc(CO)o1)c1cc(C(=O)OC)ccc1OC,-0.261 (inactive)
2,COC(=O)[C@@]1(Cc2ccc(OC)cc2)[C@H]2c3cc(C(=O)N(C)C)n(C)c3C[C@H]2CN1C(=O)c1ccccc1,0.584 (inactive)
3,CCOC(=O)[C@H]1C/C=C/C[C@H](C(=O)OCC)C(=O)O[C@H]2[C@@H](OC)O[C@H](CO)[C@@H](OC(=O)c3c(OC)cccc3OC)[C@@H]2OC1=O,0.0437 (inactive)
4,CC(C)NC(=O)[C@@]1(c2ccc([N+](=O)[O-])cc2)CC(=O)N(C2CCCCC2)[C@@H]1c1ccc(CO)cc1I,1.11 (inactive)
5,CN1C(=O)C2C=CC(C(O)c3ccc([N+](=O)[O-])cc3)N(N3CCCCC3)C2C1=O (stereo not drawn),-0.711 (inactive)
6,COCCOC(=O)N1C(=O)[C@@]2(c3cc(C#CCNC(N)=O)ccc31)[C@H](C(=O)N1CCN(c3ncccn3)CC1)[C@H]1C(=O)O[C@H](c3ccccc3)[C@H](c3ccccc3)N1[C@@H]2c1ccc(OCCO)cc1,-0.82 (inactive)
7,O=C1NC(=O)C2C1C=CC(C(O)c1cc(C(F)(F)F)cc(C(F)(F)F)c1)N2Nc1ccccn1 (stereo not drawn),-0.162 (inactive)
8,COCCOC(=O)N1C(=O)[C@@]2(c3ccccc31)[C@H](C(=O)N1CCc3cc(OC)c(OC)cc3C1)[C@H]1C(=O)O[C@H](c3ccccc3)[C@H](c3ccccc3)N1[C@@H]2c1ccc(OCCO)cc1,0.73 (inactive)
9,COC(=O)C(CC#Cc1ccc2c(c1)[C@]1(C(=O)N2)[C@H](C(=O)Nc2nc3ccccc3s2)[C@H]2C(=O)O[C@H](c3ccccc3)[C@H](c3ccccc3)N2[C@@H]1c1ccccc1OCCO)C(=O)OC,-0.438 (inactive)
10,CN1C(=O)C2C=CC(C(O)c3ccccc3)N(N(c3ccccc3)c3ccccc3)C2C1=O (stereo not drawn),0.808 (inactive)
11,COC(=O)[C@@]1(CCS(=O)(=O)c2ccccc2)N=C(c2ccc(OCCCO)cc2)O[C@H]1c1ccccc1CN=[N+]=[N-],0.945 (inactive)
12,COC(=O)[C@H](Cc1ccccc1)N1CC2=C[C@@H](C3CC3)n3c(=O)n(C)c(=O)n3[C@H]2[C@@H]1[C@@H](O)Cc1ccccc1,0.39 (inactive)

# Experiment: basal CRE-LacZ reporter activity in PC12 – cell-based, unstimulated, primary screen (AID 1145)
# Details: no forskolin, luminescence, 4.5 h, higher = more signal, called active from +8 up or from −8 down
row,SMILES,z-score
1,CC[C@@H]1C=C(C(=O)O)[C@H](c2ccc(Br)cc2)N1S(=O)(=O)c1ccc(C)cc1,0.0798 (inactive)
2,O=C1c2ccccc2[C@](Cc2ccccc2I)(C(=O)NCCN2CCOCC2)[C@H](c2ccc(CO)cc2)N1Cc1ccccc1Cl,-0.0512 (inactive)
3,COC(=O)[C@@]1(Cc2ccc(OC)cc2)[C@H]2c3cc(C(=O)N4CCCC4)n(CCN4CNCC4=O)c3C[C@H]2CN1C(=O)c1ccccc1,0.201 (inactive)
4,COC(=O)[C@@]1(Cc2ccc(OC)cc2)[C@@H]2C(=CC(=O)[C@H]2CC(=O)C(=O)N2CCCC2)CN1C(=O)c1ccccc1,-0.754 (inactive)
5,C=CCNC(=O)[C@@H]1[C@H]2C(=O)O[C@H](c3ccccc3)[C@H](c3ccccc3)N2[C@H](c2ccc(O)cc2)[C@@]12C(=O)N(C(=O)OCCOC)c1ccc(C#CCNC(N)=O)cc12,0.35 (inactive)
6,Cc1ccc(S[C@]2(C(=O)NCCCN(C)C)CC(=O)N(Cc3cc(C(F)(F)F)cc(C(F)(F)F)c3)[C@@H]2c2ccc(CO)cc2)cc1,-0.152 (inactive)
7,COc1ccc([Si](C)(C)[C@H]2[C@H](CCO)O[C@@]3(C(=O)N(Cc4ccc(N(C=O)c5ccccc5)cc4)c4ccccc43)[C@@H]2C)cc1,1.92 (inactive)
8,[N-]=[N+]=Nc1ccccc1[C@H]1OC(c2ccc(OCCCO)cc2)=N[C@@]1(CCS(=O)(=O)c1ccccc1)C(N)=O,0.96 (inactive)
9,NC(=O)NCC#Cc1ccc2c(c1)[C@]1(C(=O)N2)[C@H](c2ccccc2OCCO)N2[C@H](c3ccccc3)[C@H](c3ccccc3)OC(=O)[C@H]2[C@@H]1C(=O)Nc1nc2ccccc2s1,-0.0784 (inactive)
10,CCCC=C(CCC)[C@@H](NC(=O)c1cccs1)c1ccc(C(F)(F)F)cc1,-0.761 (inactive)
11,CN(C)C(=O)[C@]1(Cc2ccccc2N=[N+]=[N-])N=C(c2ccc(OCCCO)cc2)O[C@@H]1c1ccccc1N=[N+]=[N-],0.0686 (inactive)
12,COC(=O)[C@@]1(Cc2ccc(OC)cc2)[C@H]2c3cc(C(=O)N(C)C)n(Cc4ccccn4)c3C[C@H]2CN1C(=O)c1ccccc1,1.16 (inactive)
13,COC(=O)[C@@]1(Cc2ccc(F)cc2)[C@H]2c3cc(C(=O)N4CCCC4)n(CCCNc4ncc(C(F)(F)F)cc4Cl)c3C[C@H]2CN1C(=O)c1ccccc1,1.74 (inactive)
14,O=C(CS)NCCCCCCNC(=O)[C@@H]1C[C@@H]2C(=O)NCC(=O)N2[C@@H]1c1cccc(OCCO)c1,-0.252 (inactive)
15,CCOC(=O)C[C@H]1[C@H](OC(=O)c2ccccc2-c2ccccc2)[C@@H](NC(=O)CC(C)C)c2cc(OCCCO)ccc2N1C(=O)Cc1ccc(OC)cc1,6.91 (inactive)
16,COc1ccc([C@H]2OC[C@@H]3C[C@@H](Cc4ccccc4)C(=O)N32)cc1,0.978 (inactive)
17,COc1ccc(CCNC(=O)[C@@]2(C)c3ccccc3C(=O)N(C(C)C)[C@H]2c2ccc(CO)cc2)cc1,0.827 (inactive)
18,C=CCOC(=O)[C@@H]1[C@H]2C(=O)O[C@H](c3ccccc3)[C@H](c3ccccc3)N2[C@H](c2ccc(OCCOC(=O)[C@@H]3C[C@@H]4C(=O)NCC(=O)N4[C@@H]3c3ccc(O)cc3)cc2)[C@@]12C(=O)Nc1ccc(I)cc12,-0.13 (inactive)

row,SMILES,z-score
1,O=C1C[C@@](C(=O)NCCN2CCOCC2)(c2ccc([N+](=O)[O-])cc2)[C@@H](c2ccc(CO)cc2)N1CC12CC3CC(CC(C3)C1)C2,1.62 (inactive)
2,COCCOC(=O)N1C(=O)[C@@]2(c3cc(C#CCC(C(=O)OC)C(=O)OC)ccc31)[C@H](C(=O)Nc1nc3ccccc3s1)[C@H]1C(=O)O[C@H](c3ccccc3)[C@H](c3ccccc3)N1[C@@H]2c1ccccc1OCCO,-0.141 (inactive)
3,COC(=O)[C@@]1(Cc2ccccc2)[C@H]2c3cc(C(=O)N(C)C)n(Cc4ccsc4Br)c3C[C@H]2CN1C(=O)c1ccccc1,0.58 (inactive)
4,CC1CC/C=C\[C@H]2OC34C=CCN(C(C)(C)C)C(=O)[C@H]3N(CCO)C(=O)[C@@H]4C2C(=O)O1 (stereo partly drawn),-0.753 (inactive)
5,C=C(CCCC)/C(=C/C[C@@H](OC(C)=O)c1ccc(OCCO)cc1)c1cnc2ccccc2c1,1.21 (inactive)
6,CC(C)C(O)C1C=CC2C(=O)N(c3ccccc3)C(=O)C2N1Nc1ccc([N+](=O)[O-])cc1 (stereo not drawn),-0.368 (inactive)
7,C=C(COC)/C(=C/C[C@H](OC(C)=O)c1ccc(CO)o1)c1cc(C(=O)OC)ccc1OC,1.78 (inactive)
8,COC(=O)[C@@]1(Cc2ccc(OC)cc2)[C@H]2c3cc(C(=O)N(C)C)n(C)c3C[C@H]2CN1C(=O)c1ccccc1,0.0041 (inactive)
9,CCOC(=O)[C@H]1C/C=C/C[C@H](C(=O)OCC)C(=O)O[C@H]2[C@@H](OC)O[C@H](CO)[C@@H](OC(=O)c3c(OC)cccc3OC)[C@@H]2OC1=O,0.0816 (inactive)
10,CC(C)NC(=O)[C@@]1(c2ccc([N+](=O)[O-])cc2)CC(=O)N(C2CCCCC2)[C@@H]1c1ccc(CO)cc1I,1.04 (inactive)
11,CN1C(=O)C2C=CC(C(O)c3ccc([N+](=O)[O-])cc3)N(N3CCCCC3)C2C1=O (stereo not drawn),1.01 (inactive)
12,COCCOC(=O)N1C(=O)[C@@]2(c3cc(C#CCNC(N)=O)ccc31)[C@H](C(=O)N1CCN(c3ncccn3)CC1)[C@H]1C(=O)O[C@H](c3ccccc3)[C@H](c3ccccc3)N1[C@@H]2c1ccc(OCCO)cc1,1.04 (inactive)
13,O=C1NC(=O)C2C1C=CC(C(O)c1cc(C(F)(F)F)cc(C(F)(F)F)c1)N2Nc1ccccn1 (stereo not drawn),0.0501 (inactive)
14,COCCOC(=O)N1C(=O)[C@@]2(c3ccccc31)[C@H](C(=O)N1CCc3cc(OC)c(OC)cc3C1)[C@H]1C(=O)O[C@H](c3ccccc3)[C@H](c3ccccc3)N1[C@@H]2c1ccc(OCCO)cc1,0.685 (inactive)
15,COC(=O)C(CC#Cc1ccc2c(c1)[C@]1(C(=O)N2)[C@H](C(=O)Nc2nc3ccccc3s2)[C@H]2C(=O)O[C@H](c3ccccc3)[C@H](c3ccccc3)N2[C@@H]1c1ccccc1OCCO)C(=O)OC,0.389 (inactive)
16,CN1C(=O)C2C=CC(C(O)c3ccccc3)N(N(c3ccccc3)c3ccccc3)C2C1=O (stereo not drawn),-0.712 (inactive)
17,COC(=O)[C@@]1(CCS(=O)(=O)c2ccccc2)N=C(c2ccc(OCCCO)cc2)O[C@H]1c1ccccc1CN=[N+]=[N-],1.38 (inactive)
18,COC(=O)[C@H](Cc1ccccc1)N1CC2=C[C@@H](C3CC3)n3c(=O)n(C)c(=O)n3[C@H]2[C@@H]1[C@@H](O)Cc1ccccc1,2.03 (inactive)

# Reference: PubChem BioAssay
